SMILES strings stand for the structures. Structures can show the parent of a compound that is named as a salt.

The test system of this assay is primary human hepatic stellate cells (donor 1). Description: ACTA2 mRNA fold change vs DMSO (normalised to PSMB2); higher = more ACTA2 expression. The settings on record: 48 h. The method, then: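 Secondary qRT-PCR screen in primary human HSCs (donor 1), 384-well plates, with compounds dispensed in quadruplicate and incubated for 48 h. Cells-to-CT lysates were used for multiplexed TaqMan qPCR of ACTA2 or COL1A1 with PSMB2 as reference. Fold changes versus DMSO come from a linear model (Ct_gene ~ Ct_PSMB2 + plate + chemical). A hit is defined as COL1A1 and ACTA2 FC <0.5 (FDR <0.05) with PSMB2 between 0.2 and 2.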
Take `COc1cc2ncn(-c3cc(OCc4ccccc4C(F)(F)F)c(C(N)=O)s3)c2cc1OC` (33.3333 µM): the “ACTA2 mRNA fold change” value was found to be 0.333.
Consider `O=C1Nc2ccccc2/C1=C1/Nc2ccccc2C1=O` [Indirubin] (63.5333 µM), for which the “ACTA2 mRNA fold change” value was 1.06.
For `COC(=O)N[C@H](C(=O)N1CCC[C@H]1c1ncc(-c2ccc(-c3ccc(-c4cnc([C@@H]5CCCN5C(=O)[C@@H](NC(=O)OC)C(C)C)[nH]4)cc3)cc2)[nH]1)C(C)C` (33.3333 µM) the value was 0.0331.
Turning to `Cn1cc(C2=C(c3ccc(Cl)cc3Cl)C(=O)NC2=O)c2ccccc21` (33.3333 µM), the “ACTA2 mRNA fold change” value worked out at 0.332.
Turning to `O=C(O[C@H]1CN2CCC1CC2)N1CCc2ccccc2[C@@H]1c1ccccc1` [Solifenacin succinate] (33.3333 µM), the “ACTA2 mRNA fold change” value stood at 0.257.
For the molecule `CCCCCCCCCCCCCCCCn1cc[n+](Cc2ccccc2)c1C` (11.1 µM), the “ACTA2 mRNA fold change” value worked out at 0.0378.
For `COc1ccc(NS(=O)(=O)c2sc3ccc(Cl)cc3c2C)cc1N1CCNCC1` (33.3333 µM) the value was 0.0163; for `NS(=O)(=O)C#Cc1ccccc1` [Pifithrin->m] (33.3333 µM), 0.0598.
With `CCCCCCCCCCCCC/C=C/[C@@H](O)[C@H](CO)N(C)C` [N,N-Dimethylsphingosine] (3.33333 µM), the “ACTA2 mRNA fold change” value worked out at 0.651.
As for `C#CC1(O)CC[C@H]2[C@@H]3CCC4=CC(=O)CC[C@@H]4[C@H]3CC[C@@]21CC` (stereo not given in full) [Norgestrel] (21.3333 µM), the figure is 0.714; as for `Cc1nc(Nc2ncc(C(=O)Nc3c(C)cccc3Cl)s2)cc(N2CCN(CCO)CC2)n1` (33.3333 µM), 0.192.
Turning to `Cc1ccc(-c2ccc3c(ccc4sc5c(c43)NC[C@@H](C)NC5=O)n2)cn1` (33.3333 µM), the “ACTA2 mRNA fold change” value was 1.65.
Consider `Cc1ccc2c(c1)c1c3n2CCNC3CCC1` (stereo not given) [Pirlindole mesylate] (20.6667 µM), for which the “ACTA2 mRNA fold change” value is 0.712.
As for `CC(C)NCCCn1c(Sc2cc3c(cc2I)OCO3)nc2c(N)ncnc21` (33.3333 µM), the “ACTA2 mRNA fold change” value was 1.26.
For `CCC/C=C\C=C/C(=O)N[C@@H](CC(N)=O)C(=O)NC(CC(N)=O)C(=O)N[C@@H](C(=O)N[C@H](CCCN)C(=O)N[C@@H](C(=O)N[C@@H](C(=O)N[C@@H](C(=O)N[C@H](C(=O)N[C@@H](Cc1ccccc1)C(=O)N[C@H](CCCN)C(=O)NC(C(=O)N[C@H](C(=O)NC(C(=O)NCC(=O)N[C@@H](CC(C)C)C(=O)N[C@H](C)C(=O)NC(C(=O)O)C1CCC(O)C(Cl)C1)C1CCC(O)CC1)[C@H](C)O)C1CCC(O)CC1)[C@H](C)O)C1CCC(O)CC1)C1CCC(O)CC1)[C@H](C)O)C1CCC(O)CC1` (stereo not given in full) (33.3333 µM) the value was 0.502; for `Cc1cc(Nc2cc(N3CCN(C)CC3)nc(/C=C/c3ccccc3)n2)n[nH]1` (11.1 µM), 0.703.
Turning to `Cc1nc2ccc(-n3ncc(C(=O)c4cc5ccccc5[nH]4)c3N)cc2[nH]1` (33.3333 µM), the “ACTA2 mRNA fold change” value was determined as 0.785.
Regarding `CC(C)c1ccc(C(=O)c2cccs2)c(SCCCCCCCCN(C)C)n1` (33.3333 µM), the “ACTA2 mRNA fold change” value was determined as 0.846.
As for `CCN1CCC(n2cc(CNc3cc(Cl)c4ncc(C#N)c(Nc5ccc(F)c(Cl)c5)c4c3)nn2)CC1` (33.3333 µM), the figure is 0.0712; as for `CC(/C=C/C(=O)NO)=C\[C@@H](C)C(=O)c1ccc(N(C)C)cc1` [Trichostatin A] (3.33333 µM), 0.0381; as for `CCc1cc2c(cc1CC)CC(NC[C@H](O)c1ccc(O)c3[nH]c(=O)ccc13)C2` [Indacaterol Maleate] (33.3333 µM), 0.0334.
On to `CN1CCC(CNc2ccc3ncc(-c4cccc(OC(F)(F)F)c4)n3n2)CC1` (6.66667 µM), for which the “ACTA2 mRNA fold change” value was 1.23.
As for `CSc1ccc2c(c1)C(N1CCN(C)CC1)Cc1ccccc1S2` (stereo not given) [Methiothepin maleate] (33.3333 µM), the “ACTA2 mRNA fold change” value worked out at 0.00993.
As for `C[C@H]1O[C@@H](O[C@H]2[C@@H](O)C[C@H](O[C@H]3[C@@H](O)C[C@H](O[C@H]4CC[C@@]5(C)[C@H](CC[C@@H]6[C@@H]5C[C@@H](O)[C@]5(C)[C@@H](C7=CC(=O)OC7)CC[C@]65O)C4)O[C@@H]3C)O[C@@H]2C)C[C@H](O)[C@@H]1O` [Digoxin] (33.3333 µM), the figure is 0.0126; as for `CNCCCC1c2ccccc2C=Cc2ccccc21` [Protryptyline hydrochloride] (22.2333 µM), 0.577.
Regarding `O=C(Nc1cc(C(F)(F)F)cc(C(F)(F)F)c1)c1cc(Cl)ccc1O` (33.3333 µM), the “ACTA2 mRNA fold change” value is 0.0138.
Consider `Cc1ccc(NC(=O)c2ccc(CN3CCN(C)CC3)cc2)cc1Nc1nc(-c2cccnc2)cs1` [Masitinib (AB1010, Masivet)] (6.66667 µM), for which the “ACTA2 mRNA fold change” value was determined as 0.706.
Take `NC(N)=NC(=O)c1nc(Cl)c(N2CCCCCC2)nc1N` [5-(N,N-hexamethylene)amiloride] (33.3333 µM): the “ACTA2 mRNA fold change” value was determined as 0.0262.
`CN1CCN2c3ccccc3Cc3ccccc3C2C1` (stereo not given) [Mianserin hcl] (25.2333 µM): the “ACTA2 mRNA fold change” value was 0.899.
Consider `C#C[C@]1(O)CC[C@H]2[C@@H]3CCC4=Cc5oncc5C[C@]4(C)[C@H]3CC[C@@]21C` [Danazol] (33.3333 µM), for which the “ACTA2 mRNA fold change” value turned out to be 0.0332.
Take `O=S(=O)(NCCNC/C=C/c1ccc(Br)cc1)c1cccc2cnccc12` [H-89, Dihydrochloride] (11.1 µM): the “ACTA2 mRNA fold change” value amounted to 1.09.
Turning to `CN(C)CCC(c1ccc(Br)cc1)c1ccccn1` (stereo not given) [Brompheniramine maleate] (33.3333 µM), the “ACTA2 mRNA fold change” value was 1.25.
In the case of `NC1(c2ccc(-c3nc4ccn5c(=O)[nH]nc5c4cc3-c3ccccc3)cc2)CCC1` (11.1 µM), the “ACTA2 mRNA fold change” value was determined as 0.33.
For `OCCN1CCN(CCCN2c3ccccc3Sc3ccc(C(F)(F)F)cc32)CC1` (33.3333 µM) the value was 0.0188; for `Cc1cnc(-c2cnc(NCCNc3ccc(C#N)cn3)nc2-c2ccc(Cl)cc2Cl)[nH]1` (33.3333 µM), 0.259.
In the case of `CC(C)(C)c1cc(NC(=O)Nc2ccc(-c3cn4c(n3)sc3cc(OCCN5CCOCC5)ccc34)cc2)no1` [Quizartinib  (AC220)] (11.1 µM), the “ACTA2 mRNA fold change” value stood at 0.258.
Regarding `O=C(c1ccc(/C=C/c2n[nH]c3ccccc23)cc1)N1CCNCC1` (33.3333 µM), the “ACTA2 mRNA fold change” value was 0.0375.
Turning to `CNCCC(Oc1ccc(C(F)(F)F)cc1)c1ccccc1` (stereo not given) [Fluoxetine hydrochloride] (33.3333 µM), the “ACTA2 mRNA fold change” value is 0.0314.
For `Cn1cc(CNCC2CCN(c3ncc(C(=O)NO)cn3)CC2)c2ccccc21` [Quisinostat] (33.3333 µM) the value was 0.00604.
With `CCCCCCCCc1ccc(CCC(N)(CO)CO)cc1` [Fingolimod (FTY720) HCl] (11.1 µM), the “ACTA2 mRNA fold change” value came to 0.301.

The values are drawn from the supplement of paper PMC9135407.
